In PubChem BioAssay (EPA / NIEHS) one finds outcome and AC50 data, which are given here for 16 compounds.

Molecules are shown by their SMILES. Values joined by “and” are separate entries in the source; they are usually repeats but may differ in a detail not shown here. Equal entries are not always repeated. More than one record can exist for a structure, and the calls need not agree. Active and inactive are the calls of the source. How the source made its calls: active means hit-call score of the fitted dose curve at least 0.9, where 1 is the maximum; inactive means score below 0.9.

Experiment [1] deals with Paired box protein Pax-6 (Homo sapiens) (UniProt P26367). Put plainly: ATG_Pax6_CIS: Attagene CIS-FACTORIAL HepG2 Assay for human Paired Box 6 (PAX6) (AID 2282956). The following applies: HepG2 CIS-FACTORIAL PAX6 reporter transcription, RNA readout; actives raise or lower the signal. An outline of the steps:
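Readout: reporter transcript fluorescence after RT-PCR and capillary electrophoresis. Cells: HepG2, transiently transfected with cis-regulated MRTUs. Exposure 24 h. Gain or loss of signal fitted bidirectionally relative to DMSO.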

Experiment [2] can be described thus: ATG_PXRE_CIS: Attagene CIS-FACTORIAL HepG2 Assay for human Pregnane X Receptor Element (PXRE) (AID 2282957). The following applies: HepG2 Attagene CIS-FACTORIAL PXRE reporter, mRNA; actives raise or lower the signal. An outline of the steps: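 Read-out: fluorescence of reporter-specific RT-PCR products resolved by capillary electrophoresis, fitted bidirectionally relative to DMSO. Human HepG2 liver cells carried transfected cis-promoter reporter units and were exposed to chemicals for 24 h.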

Experiment [3] can be described thus: ATG_Sox_CIS: Attagene CIS-FACTORIAL HepG2 Assay for human SRY-box transcription factor (SOX) (AID 2282960). The following applies: HepG2 Attagene cis-factorial SOX reporter, mRNA; actives raise or lower the signal. An outline of the steps:
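HepG2, cis reporter units, 24 h exposure. Reporter mRNA: RT-PCR → FAM labelling → HpaI → CE fluorescence. Bidirectional fit vs DMSO.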

Experiment [4] addresses Transcription factor Sp1 (Homo sapiens) (UniProt P08047). In words: ATG_Sp1_CIS: Attagene CIS-FACTORIAL HepG2 Assay for human Specificity Protein 1 (Sp1) (AID 2282961). The settings on record: HepG2 Sp1 cis-reporter transcription, actives raise or lower the signal. An outline of the steps: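 Liver-derived HepG2 cells, cis-element reporter library, 24 h treatment; RNA isolated, cDNA amplified with reporter-specific primers, FAM-labeled fragments sized on capillary analyzer. DMSO baseline, bidirectional curve fit.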

A short description of experiment [5]: ATG_SREBP_CIS: Attagene CIS-FACTORIAL HepG2 Assay for human Sterol Regulatory Element Binding (SREBP) (AID 2282962). The following applies: HepG2 Attagene cis-factorial SREBP reporter, mRNA; actives raise or lower the signal. An outline of the steps: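 Readout: fluorescent reporter-transcript peaks resolved by capillary electrophoresis after RT-PCR. Cells were human HepG2 carrying transfected cis-promoter reporter constructs, dosed for 24 h. Gain or loss of signal was fitted against DMSO controls.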

Experiment [6] can be described thus: ATG_TA_CIS: Attagene CIS-FACTORIAL HepG2 Assay for human TA Basal Promoter (AID 2282964). The following applies: HepG2 Attagene CIS-factorial TA basal promoter reporter; actives raise or lower the signal. An outline of the steps:
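Transfected HepG2, 24 h compound exposure; RNA → RT-PCR → FAM primer extension → HpaI cut → CE fluorescence. Gain/loss-of-signal fitted against DMSO negative control. Background-control readout.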

The nature of experiment [7]: ATG_TCF_b_cat_CIS: Attagene CIS-FACTORIAL HepG2 Assay for human T-Cell-Factor with beta-catenin (TCF/b-cat) (AID 2282965). The settings on record: HepG2 TCF/beta-catenin cis-reporter transcription, actives raise or lower the signal. An outline of the steps: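 HepG2 cells transiently transfected with cis-promoter-driven multiplexed reporter units; reporter mRNA measured 24 h after dosing by RT-PCR, FAM labelling, HpaI digestion and capillary electrophoresis. Bidirectional fitting relative to DMSO baseline.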

Experiment [8] has as its target Signal transducer and activator of transcription 3 (Homo sapiens) (UniProt P40763). In words: ATG_STAT3_CIS: Attagene CIS-FACTORIAL HepG2 Assay for human Signal Transducer and Activator of Transcription 3 (STAT3) (AID 2282963). The settings on record: HepG2, Attagene cis-factorial STAT3 reporter transcription; actives raise or lower the signal. An outline of the steps: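 Fluorescence intensity of 6-FAM-labelled reporter fragments, separated by capillary electrophoresis after RT-PCR, gave the signal. Cells were HepG2 transfected with cis-element reporter units and treated 24 h; fitting was bidirectional relative to DMSO.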

Experiment [9] in a line: ATG_PPRE_CIS: Attagene CIS-FACTORIAL HepG2 Assay for human Peroxisome Proliferator-activated Response Element (PPRE) (AID 2282958). The following applies: HepG2 PPRE cis-element reporter, Attagene transcription factor profiling; actives raise or lower the signal. An outline of the steps:
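PPRE activity in HepG2: transient cis-reporter transfection, 24 h compound incubation, reporter mRNA by RT-PCR and CE fluorescence; gain/loss fitted against DMSO.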

Experiment [10] can be described thus: ATG_RORE_CIS: Attagene CIS-FACTORIAL HepG2 Assay for human RAR-related Orphan Receptor Element (RORE) (AID 2282959). The following applies: HepG2 Attagene cis-factorial RORE reporter, mRNA; actives raise or lower the signal. An outline of the steps:
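A 24-hour exposure of transfected HepG2 hepatoma cells precedes RNA isolation and reporter RT-PCR. Labeled products are digested with HpaI and resolved by capillary electrophoresis, with gain or loss of signal scored relative to DMSO.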

Chain of Transcription factor Sp1 (Homo sapiens) (P08047 whole entry, looked up, the tested form may be a part): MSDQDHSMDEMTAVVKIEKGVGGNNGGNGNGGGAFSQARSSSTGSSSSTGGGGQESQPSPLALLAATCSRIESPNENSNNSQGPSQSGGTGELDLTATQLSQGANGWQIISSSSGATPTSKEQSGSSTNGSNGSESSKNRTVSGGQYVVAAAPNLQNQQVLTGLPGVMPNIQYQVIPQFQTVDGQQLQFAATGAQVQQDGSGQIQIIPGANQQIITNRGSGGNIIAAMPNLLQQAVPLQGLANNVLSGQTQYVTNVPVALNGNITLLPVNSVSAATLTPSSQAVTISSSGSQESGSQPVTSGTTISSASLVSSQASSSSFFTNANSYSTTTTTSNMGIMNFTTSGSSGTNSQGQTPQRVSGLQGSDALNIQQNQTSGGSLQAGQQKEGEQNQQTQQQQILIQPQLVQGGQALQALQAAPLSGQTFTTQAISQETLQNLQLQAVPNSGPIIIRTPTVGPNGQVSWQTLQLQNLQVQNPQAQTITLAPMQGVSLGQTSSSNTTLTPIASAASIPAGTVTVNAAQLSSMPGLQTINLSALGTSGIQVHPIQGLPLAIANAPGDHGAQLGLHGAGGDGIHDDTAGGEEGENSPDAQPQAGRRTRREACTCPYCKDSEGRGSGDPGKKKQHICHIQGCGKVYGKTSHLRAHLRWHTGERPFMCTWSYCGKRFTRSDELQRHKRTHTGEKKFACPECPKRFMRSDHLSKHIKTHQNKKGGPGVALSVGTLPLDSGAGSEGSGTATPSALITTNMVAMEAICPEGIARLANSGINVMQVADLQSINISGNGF
Chain of Paired box protein Pax-6 (Homo sapiens) (P26367 whole entry, looked up): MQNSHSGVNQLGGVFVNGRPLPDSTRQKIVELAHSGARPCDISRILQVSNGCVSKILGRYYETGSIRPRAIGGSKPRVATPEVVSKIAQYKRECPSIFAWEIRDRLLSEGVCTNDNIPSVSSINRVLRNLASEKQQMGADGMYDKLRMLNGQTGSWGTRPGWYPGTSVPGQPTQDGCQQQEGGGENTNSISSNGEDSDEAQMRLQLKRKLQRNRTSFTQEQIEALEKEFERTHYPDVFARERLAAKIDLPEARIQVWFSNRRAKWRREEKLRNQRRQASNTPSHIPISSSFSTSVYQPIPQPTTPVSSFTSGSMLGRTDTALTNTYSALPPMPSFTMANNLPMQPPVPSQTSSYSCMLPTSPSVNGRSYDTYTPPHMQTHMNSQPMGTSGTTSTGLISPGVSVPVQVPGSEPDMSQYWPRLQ
Chain of Signal transducer and activator of transcription 3 (Homo sapiens) (P40763 whole entry, looked up, the tested form may be a part): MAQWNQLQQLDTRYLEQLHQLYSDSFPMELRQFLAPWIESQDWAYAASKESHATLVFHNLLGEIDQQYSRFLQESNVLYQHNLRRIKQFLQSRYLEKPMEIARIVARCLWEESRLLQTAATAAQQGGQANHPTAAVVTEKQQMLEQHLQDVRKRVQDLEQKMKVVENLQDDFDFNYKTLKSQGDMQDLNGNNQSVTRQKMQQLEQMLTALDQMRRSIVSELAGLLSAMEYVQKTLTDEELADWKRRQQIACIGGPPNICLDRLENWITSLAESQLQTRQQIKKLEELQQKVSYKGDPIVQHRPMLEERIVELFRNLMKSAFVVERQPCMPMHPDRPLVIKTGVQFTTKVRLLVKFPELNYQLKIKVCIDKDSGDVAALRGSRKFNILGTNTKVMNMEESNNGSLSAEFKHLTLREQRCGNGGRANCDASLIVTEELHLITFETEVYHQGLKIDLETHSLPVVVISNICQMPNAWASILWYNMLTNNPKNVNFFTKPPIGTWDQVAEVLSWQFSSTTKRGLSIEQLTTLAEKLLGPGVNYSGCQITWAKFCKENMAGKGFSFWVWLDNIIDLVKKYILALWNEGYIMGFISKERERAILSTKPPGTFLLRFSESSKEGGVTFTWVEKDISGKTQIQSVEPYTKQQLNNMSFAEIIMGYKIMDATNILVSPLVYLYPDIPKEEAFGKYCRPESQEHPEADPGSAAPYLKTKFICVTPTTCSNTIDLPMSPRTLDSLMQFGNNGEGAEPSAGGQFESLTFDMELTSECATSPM

In the case of `c1cnc2c(c1)ccc1cccnc12`, the call in experiment [1], in experiment [2], in experiment [3], in [4], in experiment [5] and in [6] was inactive. For the same compound, the call in experiment [7] was inactive.

Turning to `O=S(=O)(O)c1ccc2cc(O)ccc2c1`, the outcome in experiment [1], in experiment [2], in experiment [3], in experiment [4], in experiment [5] and in experiment [8] was inactive. The outcome in experiment [6] and in experiment [7] was inactive.

As to `CC(C)C=O`, the compound was classed as inactive in experiment [1], in experiment [9], in experiment [10], in experiment [3], in experiment [4] and in experiment [5]. Further, the compound was called inactive in experiment [7]. Besides, in experiment [2], the AC50 was 61.9 µM (active) and 34.9 µM (active).

Take `CN(C)c1ccc(C(=C2C=CC(=[N+](C)C)C=C2)c2ccccc2)cc1`: the AC50 was 1.43 µM (active) and 1.44 µM (active) in [1]; 1.36 µM (active) in experiment [3]; 1.43 µM (active) in experiment [4]; 9.9 µM (active) in experiment [5]; 2.07 µM (active) and 2.43 µM (active) in experiment [7]. In addition, the compound was classed as inactive in experiment [2], in [3], in experiment [4], in experiment [5] and in experiment [8].

Take `NC(=NCCCCCCN=C(N)/N=C(\N)Nc1ccc(Cl)cc1)/N=C(\N)Nc1ccc(Cl)cc1`: the result in experiment [1], in experiment [2], in [3], in experiment [4], in experiment [5] and in experiment [8] was inactive. Moreover, the compound was called inactive in experiment [6] and in [7]. The AC50 in [3] is 22.1 µM (active) and 25.5 µM (active); in [4], 159 µM (active) and 23.3 µM (active); in experiment [5], 23.3 µM (active); in experiment [7], 23 µM (active) and 25.4 µM (active).

Turning to `O=c1cc(-c2ccccc2)oc2ccc3ccccc3c12`, the call in experiment [1], in experiment [9], in [10], in experiment [3], in experiment [4] and in experiment [5] was inactive. Also, the result in experiment [6] and in experiment [7] was inactive. The AC50 in experiment [2] was 1.08 µM (active) and 2.24 µM (active).

For `CC(O)COc1ccccc1` (configuration not stated), the AC50 in [2] is 59.5 µM (active). Further, the call in experiment [2], in experiment [9], in experiment [10], in experiment [3], in experiment [4] and in [5] was inactive. Besides, the outcome in experiment [8] and in experiment [7] was inactive.

Regarding `CC(C)(c1ccc(Oc2ccc(N)cc2)cc1)c1ccc(Oc2ccc(N)cc2)cc1`, the compound was called inactive in experiment [1], in experiment [9], in [10], in [3], in experiment [4] and in experiment [5]. The result in experiment [6] and in experiment [7] was inactive. In addition, in [2], the AC50 was 2.01 µM (active).

Turning to `O=C(CCCN1CCC(O)(c2ccc(Cl)cc2)CC1)c1ccc(F)cc1`, the AC50 in experiment [1] is 51.2 µM (active); in experiment [10], 52.4 µM (active); in [4], 33.4 µM (active); in experiment [5], 5.07 µM (active); in [8], 59.5 µM (active); in experiment [6] it was 33.4 µM (active). Besides, the outcome in experiment [3] and in experiment [7] was inactive.

With `O=S(=O)(O)C(F)(F)C(F)(F)C(F)(F)C(F)(F)C(F)(F)C(F)(F)C(F)(F)C(F)(F)C(F)(F)C(F)(F)F`, the outcome in [1], in [9], in experiment [10], in [3], in experiment [4] and in experiment [5] was inactive. The compound was classed as inactive in experiment [6] and in [7]. Besides, the AC50 in [2] was 83.7 µM (active) and 40.3 µM (active).

For `FC(F)(F)C(F)(F)C(F)(F)C(F)(F)I`, the outcome in [1], in experiment [2], in [9], in experiment [10], in experiment [3] and in experiment [4] was inactive. In addition, the outcome in [5], in experiment [6] and in experiment [7] was inactive.

Regarding `NS(=O)(=O)O`, the call in experiment [1], in experiment [2], in experiment [9], in experiment [3], in experiment [4] and in experiment [5] was inactive. Also, the outcome in experiment [8], in experiment [6] and in experiment [7] was inactive.

As for `NC(C(F)(F)F)C(F)(F)F`, the compound was called inactive in experiment [2], in [9], in experiment [10], in experiment [3], in [4] and in [5]. For the same compound, the result in [6] and in experiment [7] was inactive.

Regarding `C=CC(=C)CC/C=C(\C)CCC=C(C)C`, the AC50 in experiment [2] is 3.39 µM (active). Also, the outcome in experiment [9], in [10], in experiment [3], in experiment [4], in experiment [5] and in [8] was inactive. In addition, the result in experiment [6] and in experiment [7] was inactive.

Regarding `OCC(CO)(CBr)CBr`, the compound was called inactive in experiment [2], in [9], in experiment [10], in experiment [3], in [4] and in [5]. Besides, the outcome in experiment [8], in experiment [6] and in experiment [7] was inactive.

On to `FC(F)(F)C1(F)C(F)(F)C(F)(F)C(F)(F)C(F)(C(F)(F)F)C1(F)F` (configuration not stated), for which the call in [2], in experiment [9], in experiment [10], in [3], in experiment [4] and in [5] was inactive. Moreover, the compound was called inactive in [8], in [6] and in experiment [7].
